Source: PubChem (The Scripps Research Institute Molecular Screening Center)
Rows were chosen to be rich in hits. Some 3.4% of all compounds tested hit in one or more screens of this group.
FBW7 act = human FBW7 E3 ligase activation, primary screen; Q969H0; AlphaScreen FBW7–phospho-cyclin E peptide binding, activator screen; normalized activity (activation), % at 26.1 µM; 0.13% of 650,000 active; AID 1259310; in the data active means normalized activity above about 1.9%;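 further: purified mutant Fbw7 with reduced substrate affinity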
Target sequence (Q969H0 whole entry, looked up): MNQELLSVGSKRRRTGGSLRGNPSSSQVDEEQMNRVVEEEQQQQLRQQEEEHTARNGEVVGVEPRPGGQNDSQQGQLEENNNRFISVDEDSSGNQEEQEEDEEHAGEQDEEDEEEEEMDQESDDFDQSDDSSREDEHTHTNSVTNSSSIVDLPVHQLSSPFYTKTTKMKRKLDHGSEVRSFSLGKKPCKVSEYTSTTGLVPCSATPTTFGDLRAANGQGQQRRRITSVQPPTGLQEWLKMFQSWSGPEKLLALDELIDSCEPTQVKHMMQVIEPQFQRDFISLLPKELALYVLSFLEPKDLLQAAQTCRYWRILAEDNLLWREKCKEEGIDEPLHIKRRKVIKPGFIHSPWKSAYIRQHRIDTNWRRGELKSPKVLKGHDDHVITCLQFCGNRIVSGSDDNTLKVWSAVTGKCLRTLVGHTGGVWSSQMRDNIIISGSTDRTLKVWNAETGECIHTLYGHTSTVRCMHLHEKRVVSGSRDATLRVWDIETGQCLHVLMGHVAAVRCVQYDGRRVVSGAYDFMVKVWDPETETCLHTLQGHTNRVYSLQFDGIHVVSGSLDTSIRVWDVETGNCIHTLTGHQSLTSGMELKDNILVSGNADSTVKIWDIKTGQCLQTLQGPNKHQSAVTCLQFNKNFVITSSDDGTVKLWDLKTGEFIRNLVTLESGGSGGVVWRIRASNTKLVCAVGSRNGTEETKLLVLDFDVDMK
TEAD-YAP inh = TEAD-YAP interaction inhibition. HEK-TIYL cells, TEAD-Gal4/YAP UAS-luciferase luminescence. inhibition, % at 9.12 µM. 1.4% of 640,000 active. AID 1259422; in the data active means inhibition above about 32%
MITF inh = human MITF inhibition, primary screen; O75030; AlphaScreen MITF homodimerization, bead proximity signal; inhibition, % at 2.6 µM; 0.91% of 650,000 active; AID 1259374; in the data active means inhibition above about 50%
GPR151 activ = activators of human GPR151; PathHunter beta-arrestin GPR151 cells, luminescence; activation, % at 11.2 µM; 1% of 650,000 active; AID 1508602; in the data active means activation above about 4.9%
Of the large screens only hits and unclear results are named; the others gave an inactive call.

CCOc1ccc(C(NC(C)=O)c2cc(Cl)c3cccnc3c2O)cc1 (stereo not given)	none
O=C(CSCC(=O)Nc1ccccc1)N/N=C/c1c(O)ccc2ccccc12	TEAD-YAP inh 74
CCCOc1ccc(/C=C2/C(=O)ON=C2C)cc1OC	none
COc1cccc(COC(=O)Nc2ccc(-c3cn[nH]c3)cc2SCCN2CCCC2)c1	none
Cc1no[n+]([O-])c1COc1ccccc1/C=C(\C#N)c1ccc([N+](=O)[O-])cc1	none
CCOc1ccccc1OCC(=O)Nc1ccc2c(c1)OCO2	none
O=C(Nc1ccc(F)cc1)c1ccc(F)c([N+](=O)[O-])c1	TEAD-YAP inh 59
Cc1ccc(OC(=O)c2ccc(Cl)c(S(=O)(=O)N3CCOCC3)c2)cc1C	none
CCOc1ccc(CN2CCC(C(=O)N3CCCC3)CC2)cc1	none
CC(C)(C)c1cc(C(c2ccccc2O)N2CCCCC2)cc(C(C)(C)C)c1O (stereo not given)	none
COc1ccc(C(=O)N/N=C/c2ccc(O)cc2O)cc1	none
O=C(N/N=C\c1ccc(O)cc1O)C(=O)N/N=C/c1ccc(O)cc1O	MITF inh 69
COc1ccc(/C=C2\C(=O)Nc3ccc(Br)cc32)c(OC)c1OC	TEAD-YAP inh 53
CCc1ccc(NC(=O)C(=O)N/N=C(\C)CC(=O)Nc2cccc(C(F)(F)F)c2)cc1	none
Cc1cc(C(=O)NN2CCOCC2)ccc1[N+](=O)[O-]	none
Cc1nn2c(-c3ccccc3)cc(-c3ccccc3)nc2c1-c1ccccc1	none
COc1ccccc1CNc1ccc(C(=O)Nc2ccc(C(C)C)cc2)cc1[N+](=O)[O-]	none
CNC(=O)/C(C#N)=C/c1cc(C)n(-c2ccc(F)cc2)c1C	TEAD-YAP inh 71
CCc1ccccc1-n1c(C)cc(/C=C2/C(=N)N3C=CSC3=NC2=O)c1C	TEAD-YAP inh 62
CCC/C(O)=C1\C(=O)CC(C)(C)CC1=Nc1ccc(OC)cc1OC	TEAD-YAP inh 55
O=C(O)c1cc(-c2ccc(/C=C3\SC(=Nc4ccccc4)N(C4CCCCC4)C3=O)o2)ccc1Cl	none
COC(=O)CSc1nc(-c2ccco2)cc(C(F)(F)F)c1C#N	FBW7 act 2.0
Cc1ccc(S(=O)(=O)N2CCOC2=O)cc1	none
CCOc1ccc(/C=N/NC(=O)c2ccccc2NC(=O)c2ccc(OC)cc2)cc1	TEAD-YAP inh 55
O=C(COc1ccc(Br)cc1Br)Nc1cccc(O)c1	TEAD-YAP inh 69
Cc1ccc(C)c(-c2nc3cc(N)ccc3o2)c1	TEAD-YAP inh 37
COc1ccc(CN2CCN(Cc3ccc4c(c3)OCCO4)CC2CCO)cc1C (stereo not given)	none
Cc1c(C(=O)N2CCOCC2)oc2c1-c1nn(CC(=O)NC3CCCCC3C)cc1CC2 (stereo not given)	none
Cc1ccc(CC(=O)N2CC(=O)Nc3ccccc32)c(C)c1	TEAD-YAP inh 34
Cc1ccc(C(=O)Nc2ccc(N(C)C)c3ccccc23)cc1	none
Cc1ccc(/C=C2/SC(N3CCN(C)CC3)=NC2=O)cc1	MITF inh 58
O=C1CCCN1CCCNc1cc(Cl)ncn1	none
CCOc1ccc(OCC(=O)Nc2nccs2)cc1	TEAD-YAP inh 79.4
O=C1C2CC=CCC2C(=O)N1CC(=O)N(Cc1ccccc1)C1CCS(=O)(=O)C1 (stereo not given)	none
CCOc1ccc(Nc2nc(-c3ccc(OC)c(OC)c3)c(CC(=O)O)s2)cc1	TEAD-YAP inh 34
CC(=O)N(C1=C(N(C)C)C(=O)c2ccccc2C1=O)c1cccc(Cl)c1	TEAD-YAP inh 93
COc1ccc2c(CNCc3ccc(OC(C)C)cc3)c(C(=O)O)n(C)c2c1	none
COC(=O)CSc1nnc(-c2ccc(C(C)(C)C)cc2)o1	TEAD-YAP inh 66
COc1cc(/C=C/C(=O)c2ccccc2OC)ccc1OCC#N	TEAD-YAP inh 58
COCc1cc(CN2CCCC2)c(O)c2ncccc12	TEAD-YAP inh 81, MITF inh 100
O=C(CCCn1c(=S)[nH]c2cc3c(cc2c1=O)OCO3)NCCc1ccccc1	none
COc1ccccc1CNc1ncnc2sc(C)c(C)c12	none
COc1cc(Nc2cc(C)nc(N3CCc4ccccc4C3)n2)cc(OC)c1OC	none
O=C(N/N=C/c1cccc(O)c1O)c1cc(O)cc(O)c1	MITF inh 61
N=c1sc2c(n1CC(=O)c1ccccc1)CCCC2	TEAD-YAP inh 91
CC(C)n1cnc2c(NCc3cccc(C(F)(F)F)c3)nc(NCc3cccnc3)nc21	TEAD-YAP inh 40
CCOC(=O)C1Nc2c(ccc(C(=O)O)c2C)C2C=CCC12 (stereo not given)	MITF inh 65.5
CCOc1ccc(-c2nc3cc(N)ccc3o2)cc1	TEAD-YAP inh 76
Cc1ccc(Nc2nc(N)c3ccccc3n2)cc1	TEAD-YAP inh 90
CCOc1ccc(C2C(C#N)=C(N)N(c3ccc(C)cc3)C3=C2C(=O)CCC3)cc1 (stereo not given)	TEAD-YAP inh 57.1
CCC(=O)Nc1nc2c(s1)C(=O)CC(c1ccccc1)C2 (stereo not given)	TEAD-YAP inh 52
COc1ccc(-n2c(C)c(C(C)=O)c3cc(OC(=O)c4ccc(C)cc4)ccc32)cc1	TEAD-YAP inh 48
c1ccc(OCCNc2ncnc3nc(Nc4nccc5ccccc45)[nH]c23)cc1	none
CCC(C)(C)c1ccc(OCC(=O)Nc2cccc(C(=O)O)c2)cc1	TEAD-YAP inh 38
Cc1cnc(NCc2ccc3c(c2)OCO3)nc1Nc1ccc2c(c1)OCO2	none
c1ccc(Oc2ccccc2-c2cnc(NCC3CC3)c3nccn23)cc1	none
O=C(c1ccc(-c2cnn(-c3ccc(Br)cc3)c2)nc1)N1CCOCC1	none
CC(=O)Nc1ccc(C(=O)NCC(=O)OCc2ccc(C(=O)c3ccccc3)cc2)cc1	TEAD-YAP inh 44
CCOC(=O)c1c(C)[nH]c(NC(=O)Nc2ccccc2)c1C	none
Cc1cc(C)n2nc(C(=O)N/N=C/c3cc(Cl)ccc3O)nc2n1	MITF inh 56
CCCCOc1ccc2c3c(c(=O)oc2c1)CCC3	none
COc1ccc(S(=O)(=O)NC2CCCCC2)cc1	none
COc1ccc(-c2ccc(/C=C/C(=O)c3ccco3)o2)cc1	MITF inh 63
Cc1cc(C)c(C2N(c3ccccc3)CCN2c2ccccc2)c(C)c1	none
Cc1sc2ncnc(N/N=C/c3cccc([N+](=O)[O-])c3)c2c1C	none
O=C(N/N=C/c1cccnc1)C12CC3CC(CC(C3)C1)C2	none
CCOC(=O)c1c(NC(=O)/C=C\C(=O)O)sc2c1CCC(CC)C2 (stereo not given)	TEAD-YAP inh 43.3
CN1CCN(CCOc2ccc3c(c2)CCC3)CC1	none
c1ccc(Nc2nc(Nc3ccc(N4CCOCC4)cc3)c3[nH]cnc3n2)cc1	TEAD-YAP inh 47
